From PubChem BioAssay
Activity calls are given as the source filed them.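 The calls were made as follows, unless noted: active = inhibition of the reporter signal at or above 50%; inactive = inhibition below 50%.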

What was measured:
[1] = inhibitors of TNFa-induced NFkB p65 translocation, primary screen, imaging, HUVEC, MLSMR starter and 10KST1 sets (AID 438;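 active = inhibition above 20% together with a positive visual image hit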;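 also: compound added about 3h40 before a 20 min TNFalpha stimulation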;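 as to inhibition: signal is the nuclear over cytoplasmic p65 intensity ratio per well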); details: HUVEC TNFa-induced p65 nuclear translocation; cell count: measured here: nuclei count (cytotoxicity indicator), at 2.08 µM; inhibition: at 2 µM, stronger effect = higher value, 0% TNFa-plus-vehicle, 100% no-TNFa wells
[2] = inhibitors of mutant huntingtin aggregation, primary screen, imaging, exon1htt(103Q)mCFP cells, high-content imaging (AID 483;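 active = visual image review flags a hit and inhibition of aggregation exceeds 20%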;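 also: compound exposure lasted 3 days before fixation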;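 as to nuclei count: percent of the per-plate median nuclei count of sample wells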); details: exon1htt(103Q)mCFP cell line, aggregate imaging, at 2 µM; inhibition of aggregation: stronger effect = higher value; nuclei count: measured here: cell count, toxicity
[3] = inhibitors of E-selectin induction by TNFa, primary screen, imaging, HUVEC, immunofluorescence, MLSMR starter and 10KST1 sets (AID 487;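 active = visually confirmed hit in the image check and inhibition above 20%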;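 as to inhibition: signal is fraction of cell area covered by stained E-selectin grains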;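 as to nuclei count: 100% = median nuclei count of all wells on the same plate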); details: HUVEC TNFalpha-induced E-selectin immunofluorescence imaging, at 2 µM; inhibition: stronger effect = higher value; nuclei count: measured here: cell number, toxicity
[4] = target: Voltage-gated potassium channel subunit beta-2 (Rattus norvegicus) (UniProt P62483); assay: KvBeta enzyme negative modulators, primary screen, biochemical, NADPH fluorescence (AID 622;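 active = fluorescence slope higher than the sample average by over 3 SD, cut at about -0.22 in these data, passing the limit was not always enough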;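 also: slope of raw intensity against log time taken from 70 to 1610 s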); details: recombinant KvBeta, 4-cyanobenzaldehyde reduction, at 10 µM, stronger effect = higher value
[5] = target: Voltage-gated potassium channel subunit beta-2 (Rattus norvegicus) (UniProt P62483); assay: KvBeta positive modulators, primary screen, biochemical, NADPH fluorescence (AID 623;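 active = NADPH fluorescence slope more negative than the mean of all samples by about 3 SD, 99.7% confidence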;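 also: fluorescence intensity change per second fitted from 20 to 320 s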); details: Recombinant KvBeta, NADPH fluorescence decrease slope, 10 min; at 10 µM; stronger effect = lower value
[6] = target: Alpha-2C adrenergic receptor (Homo sapiens) (UniProt P18825); assay: modulators of alpha2C/GIRK thallium flux, primary screen, cell-based, HEK293 alpha2C/GIRK1/2 (AID 624;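 active = fluorescence slope after compound addition differing from the mean of all screened samples at 99.7% confidence, in either direction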;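 also: slope of fluorescence ratio to pre-addition baseline per second over 15 to 24 s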); details: thallium flux BTC fluorescence, at 10 µM, actives lie on both sides
[7] = inhibitors of Sendai virus-induced IRF3 signaling, primary screen, TLR/RLR signaling modifier project, cell-based, Sendai virus stimulus, luciferase, 10K MLSCN set (AID 602276;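 active = inhibition at or above 50% at 10 µM; inactive = inhibition below 50%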;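 also: firefly luciferase from ISG56 promoter only with Renilla not read in this screen; 0% = Sendai virus plus DMSO and 100% = medium plus DMSO without virus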); details: HEK293 RL24 IRF3 luciferase reporter, at 10 µM, stronger effect = higher value
[8] = inhibitors of poly I:C-induced TLR3 signaling, primary screen, cell-based, poly I:C stimulus, luciferase, 10K MLSCN set (AID 602277); details: HEK293-TLR3 RL24 IRF3 luciferase reporter, at 10 µM, stronger effect = higher value

Sequence of Voltage-gated potassium channel subunit beta-2 (Rattus norvegicus) (P62483 whole entry, looked up): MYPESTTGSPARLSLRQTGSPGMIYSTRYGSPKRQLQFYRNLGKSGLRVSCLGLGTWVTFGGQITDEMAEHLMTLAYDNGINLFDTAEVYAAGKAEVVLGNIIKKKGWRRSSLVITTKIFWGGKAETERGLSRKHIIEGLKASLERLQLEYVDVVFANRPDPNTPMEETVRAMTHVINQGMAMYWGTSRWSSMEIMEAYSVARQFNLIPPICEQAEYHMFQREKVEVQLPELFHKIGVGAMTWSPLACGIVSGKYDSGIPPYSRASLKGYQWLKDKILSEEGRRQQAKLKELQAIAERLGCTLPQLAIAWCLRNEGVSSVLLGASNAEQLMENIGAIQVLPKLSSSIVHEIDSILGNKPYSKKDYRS
Sequence of Alpha-2C adrenergic receptor (Homo sapiens) (P18825 whole entry, looked up): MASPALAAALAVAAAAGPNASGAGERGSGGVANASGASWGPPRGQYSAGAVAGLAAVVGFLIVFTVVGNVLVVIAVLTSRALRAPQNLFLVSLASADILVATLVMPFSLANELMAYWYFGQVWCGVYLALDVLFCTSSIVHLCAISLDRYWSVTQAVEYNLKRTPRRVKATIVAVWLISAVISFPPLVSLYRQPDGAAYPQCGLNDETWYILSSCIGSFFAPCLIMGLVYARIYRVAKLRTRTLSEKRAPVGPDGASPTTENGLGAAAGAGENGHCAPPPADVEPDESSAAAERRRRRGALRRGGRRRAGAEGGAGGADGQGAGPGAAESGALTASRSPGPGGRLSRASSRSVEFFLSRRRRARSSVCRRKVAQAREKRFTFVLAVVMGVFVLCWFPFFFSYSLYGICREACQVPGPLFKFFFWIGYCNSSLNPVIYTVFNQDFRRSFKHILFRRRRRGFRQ

Row | Compound | cell count [1] | inhibition [1] | inhibition of aggregation [2] | nuclei count [2] [%] | inhibition [3] | nuclei count [3] [%] | fluorescence slope [4] | NADPH fluorescence slope [5] | slope [6] | inhibition [7] | inhibition [8]
1 | O=C(Nc1sc2c(c1C(=O)NCc1ccco1)CCCC2)c1ccc2c(c1)OCO2 | 563 | -10.1% (inactive) | 2.5% (inactive) | 103 | -56% (inactive) | 117 | -0.517 (inactive) | 3.8e-06 (inactive) | 0.00669 (inactive) | -29.8% (inactive) | -179% (inactive)
2 | CC(C)C(=O)Nc1ccc(C(=O)NCc2cccnc2)cc1 | 393 | 9.4% (inactive) | 10% (inactive) | 102 | -115% (inactive) | 109 | -0.598 (inactive) | 1.1e-05 (inactive) | 0.00588 (inactive) | -10.7% (inactive) | -31.6% (inactive)
3 | COc1ccc(S(=O)(=O)NCCC(=O)NC2CCCCCCC2)cc1 | 293 | 2.8% (inactive) | 13.6% (inactive) | 95 | -89.3% (inactive) | 97 | -0.4 (inactive) | -8.9e-05 (inactive) | 0.00674 (inactive) | 17.8% (inactive) | 26% (inactive)
4 | O=C1C(c2ccncc2)=C(O)c2ccccc21 | 302 | -8.6% (inactive) | 1.9% (inactive) | 73 | 0.7% (inactive) | 91.1 | -0.333 (inactive) | -1.1e-05 (inactive) | 0.00364 (inactive) | 4.51% (inactive) | -0.387% (inactive)
5 | CCOC(=O)CSc1nc2c(c(-c3ccc(C)o3)c1C#N)CCCC2 | 430 | -4.4% (inactive) | -20.4% (inactive) | 100 | -63.3% (inactive) | 128 | -0.447 (inactive) | -9.4e-05 (inactive) | 0.00861 (inactive) | 10.2% (inactive) | 18.3% (inactive)
6 | Cc1cc2c(cc1C)-c1nnnn1C(C)(C)C2 | 655 | 2.4% (inactive) | 13.2% (inactive) | 91.6 | 67.5% (active) | 88.2 | -0.421 (inactive) | -3e-05 (inactive) | 0.00748 (inactive) | -16.2% (inactive) | 82.3% (active)
7 | Cc1nc2ccc(S(=O)(=O)NC(C(=O)NCc3cccs3)C(C)C)cc2s1 (stereo not drawn) | 332 | -8.3% (inactive) | 24.4% (inactive) | 88.7 | -28.8% (inactive) | 106 | -0.612 (inactive) | -5.2e-05 (inactive) | 0.00687 (inactive) | -5.51% (inactive) | 14.4% (inactive)
8 | COc1ccc(S(=O)(=O)NCC(c2cccnc2)N2CCN(c3ccc(F)cc3)CC2)cc1C (stereo not drawn) | 234 | -19.1% (inactive) | -4.9% (inactive) | 56.8 | 19.6% (inactive) | 87.7 | -0.447 (inactive) | 1.7e-05 (inactive) | 0.00574 (inactive) | 13.6% (inactive) | 27.2% (inactive)
9 | Cc1cccc(NC(=O)c2cc(NC(=O)c3ccco3)ccc2N2CCCCC2)c1 | 635 | -3.9% (inactive) | -3.7% (inactive) | 113 | -48.5% (inactive) | 107 | -0.52 (inactive) | -1.8e-05 (inactive) | 0.0032 (inactive) | 8.72% (inactive) | 8.79% (inactive)
10 | CC1(C)C(=O)Nc2ccccc2N1C(=O)COC(=O)Cn1cnc2ccccc2c1=O | 465 | 2.5% (inactive) | -1.8% (inactive) | 107 | -67.7% (inactive) | 116 | -0.364 (inactive) | -1.3e-05 (inactive) | 0.00422 (inactive) | 7.38% (inactive) | 20.1% (inactive)
11 | COc1cccc(NC(=O)c2ccco2)c1 | 596 | 5.6% (inactive) | 7% (inactive) | 93.3 | 32.9% (inactive) | 96.1 | -0.401 (inactive) | 6.1e-06 (inactive) | 0.00282 (inactive) | -31.2% (inactive) | -128% (inactive)
12 | Fc1cccc(Nc2cc(-n3cccn3)ncn2)c1 | 553 | -8.3% (inactive) | -0.2% (inactive) | 89.5 | -65.9% (inactive) | 109 | -0.509 (inactive) | -7.2e-05 (inactive) | 0.00508 (inactive) | -32.7% (inactive) | -66.1% (inactive)
13 | O=C(Nc1nnc(CCN2CCCCC2)s1)C1CCCCC1 | 455 | -11.2% (inactive) | 7% (inactive) | 113 | -31.8% (inactive) | 102 | -0.411 (inactive) | -6e-05 (inactive) | 0.00451 (inactive) | 15.1% (inactive) | 16.5% (inactive)
14 | COCCN1Cc2cccc(C(=O)Nc3cccnc3)c2C1=O | 649 | -26.5% (inactive) | -6.7% (inactive) | 100 | -39.6% (inactive) | 100 | -0.503 (inactive) | -0.000182 (inactive) | 0.00506 (inactive) | 6.71% (inactive) | 5.54% (inactive)
15 | COc1cccc(C2CC(c3ccc(F)cc3)Nc3nc(N)nn32)c1 (stereo not drawn) | 605 | -6.5% (inactive) | 1.4% (inactive) | 105 | -6.1% (inactive) | 117 | -0.501 (inactive) | 2.1e-05 (inactive) | 0.00747 (inactive) | -17.7% (inactive) | 16.2% (inactive)
16 | COCCn1nnnc1CN(Cc1cccnc1)Cc1cc2cc(OC)ccc2[nH]c1=O | 670 | -10.6% (inactive) | -13.1% (inactive) | 122 | -11.6% (inactive) | 107 | -0.605 (inactive) | -3.4e-05 (inactive) | 0.00315 (inactive) | 14.3% (inactive) | 25.2% (inactive)
17 | C=CCN(CC=C)C(=O)c1ccncc1 | 267 | -14% (inactive) | 4.9% (inactive) | 53.2 | -86.3% (inactive) | 110 | -0.501 (inactive) | 1.1e-05 (inactive) | 0.00479 (inactive) | 4.76% (inactive) | 5.55% (inactive)
18 | COc1ccc(C)cc1-n1c(N)c(C#N)c(C#N)c1-c1ccc(OC)c(OC)c1OC | 676 | -3.9% (inactive) | 16.9% (inactive) | 86 | -9.7% (inactive) | 105 | -0.537 (inactive) | 2.9e-05 (inactive) | 0.00611 (inactive) | 12% (inactive) | 32.6% (inactive)
19 | CC(O)CN1C(=O)C(CC(=O)Nc2ccc(Cl)cc2)SC1=Nc1ccccc1 (stereo not drawn) | 671 | -3.9% (inactive) | -11.8% (inactive) | 119 | -16.8% (inactive) | 116 | -0.453 (inactive) | -0.000376 (inactive) | 0.00536 (inactive) | 2.35% (inactive) | 11.1% (inactive)
20 | Cc1ccc(S(=O)(=O)N2CCCC2C(=O)OCc2nc3ccccc3s2)cc1 (stereo not drawn) | 459 | -1.1% (inactive) | 4.3% (inactive) | 116 | -89% (inactive) | 110 | -0.519 (inactive) | -5.7e-05 (inactive) | 0.00533 (inactive) | 8.31% (inactive) | 25.2% (inactive)
21 | CCOC(=O)c1ccc(NC(=O)CSC2=NC(=O)C(CC)C(=O)N2)cc1 (stereo not drawn) | 534 | -20.1% (inactive) | -43.6% (inactive) | 83.8 | -104% (inactive) | 102 | -0.569 (inactive) | 2.6e-05 (inactive) | 0.00682 (inactive) | -3.93% (inactive) | -17% (inactive)
22 | O=C(OCC#CCSc1nc2ccccc2s1)c1ccco1 | 639 | -19.8% (inactive) | -8.9% (inactive) | 116 | -28.5% (inactive) | 100 | -0.471 (inactive) | 2.6e-05 (inactive) | 0.00607 (inactive) | -14.4% (inactive) | -21.9% (inactive)
23 | CC1CCN(Cc2ccc(NC(=O)C3CCN(c4nnc(-n5cccc5)s4)CC3)cc2)CC1 | 720 | -3% (inactive) | 13.7% (inactive) | 50.5 | 44.3% (inactive) | 97.9 | -0.409 (inactive) | -5.4e-05 (inactive) | 0.0059 (inactive) | 10.3% (inactive) | 44% (inactive)
24 | CCOC(=O)c1cnc(SCC)[nH]c1=O | 436 | -11.8% (inactive) | -0.2% (inactive) | 118 | -34.3% (inactive) | 117 | -0.351 (inactive) | -2.9e-05 (inactive) | 0.00558 (inactive) | 6.7% (inactive) | 27% (inactive)
25 | CCc1nnc(NC(=O)CSc2nnc3scc(-c4ccc(C)cc4)n23)s1 | 684 | -32.6% (inactive) | 9.1% (inactive) | 96.5 | -5.3% (inactive) | 104 | -0.504 (inactive) | -0.000345 (inactive) | 0.00638 (inactive) | 14.5% (inactive) | 14.2% (inactive)
26 | COc1cc2c(cc1OC)C(C)N(C(=O)Cn1ncc3c1-c1ccccc1OC3)CC2 (stereo not drawn) | 697 | -4.8% (inactive) | -21.5% (inactive) | 114 | -39.6% (inactive) | 117 | -0.587 (inactive) | -3.4e-05 (inactive) | 0.008 (inactive) | 7.96% (inactive) | 17.3% (inactive)
27 | COCCNC(=O)CN1C(=O)CSc2ncccc21 | 673 | -6.7% (inactive) | -43.1% (inactive) | 115 | -62.1% (inactive) | 117 | -0.413 (inactive) | -1.6e-05 (inactive) | 0.00576 (inactive) | 11.1% (inactive) | 28.9% (inactive)
28 | CCn1c(SCC(=O)c2ccc(OC)cc2)nnc1C(C)NC(=O)c1ccc(OC)cc1 (stereo not drawn) | 449 | -1.8% (inactive) | 2.6% (inactive) | 96.2 | -41.9% (inactive) | 129 | -0.409 (inactive) | 2.1e-05 (inactive) | 0.00558 (inactive) | -3.91% (inactive) | 9.81% (inactive)
